About 50 (0.02%) of roughly 320,000 compounds were called active. Many of the other results were omitted from the sample, so actives are more common in it than they were. Values without a mark were called inactive.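 How the source made its calls: active means GFP response relative to DMSO above a set limit, near screen average plus 3 SD (cut at about 150% in these data); inconclusive means fewer than 70 cells counted for the yeast strain; inactive means the rest.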

These results are taken from PubChem BioAssay AID2066 (NMMLSC, 2009).

A short description of the experiment: yeast AGP1-GFP level changes, GLN3 branch – cell-based, multiplex flow cytometry, S. cerevisiae, MLPCN library, primary screen (AID 2066).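 Further: median GFP channel fluorescence of the gated AGP1 strain per well.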 The settings on record: 3 h, at 10 µM, hits give high values, GFP as percent of DMSO wells. For orientation: Flow cytometry measures light scatter and fluorescence of single cells or particles in a stream.
For `COc1ccc(NC2=CC(=S)NC(C)(C)C2)cc1`, the GFP response vs DMSO is 99.9%.
Take `CCOC(=O)N1CCC(NC(=O)CN2C(=O)COc3ccc(C(C)(C)C)cc32)CC1`: the GFP response vs DMSO is 88.7%.
Consider `Cc1cccc(OCC(=O)OCC(=O)Nc2ccc(Cl)cn2)c1`, for which the GFP response vs DMSO is 106%.
As for `Cc1ccc(C(=O)CN2C(=O)NC3(CCOc4ccccc43)C2=O)s1` (configuration not stated), the GFP response vs DMSO is 102%.
The result for `Cn1nnnc1SCC(=O)Nc1cccc(S(=O)(=O)N2CCCCC2)c1` reads 77.3%; that for `COc1cccc(NC(=O)C(Sc2nc3ccccc3c(=O)n2CC(C)C)c2ccccc2)c1` (configuration not stated), 98.7%.
On to `COc1ccc(S(=O)(=O)N(C)C[C@@H]2Oc3ccc(NS(=O)(=O)c4cn(C)cn4)cc3C(=O)N([C@@H](C)CO)C[C@@H]2C)cc1`, for which the GFP response vs DMSO was 91.3%.
For the molecule `Cc1ccc(NC(=O)Cn2cccc2C2=NC(c3ccccc3)CO2)c(C)c1` (configuration not stated), the GFP response vs DMSO is 103%.
On to `CCCCN(C(=O)c1ccc2ccccc2c1)c1c(N)n(CCCC)c(=O)[nH]c1=O`, for which the GFP response vs DMSO is 92.5%.
The same measure for `CCc1ccc(NC(=O)C(=O)NNC(=O)c2cccs2)cc1`: 107%.
Regarding `Cc1oc(C(N)=O)cc1COc1ccc(C(N)=O)cc1`, the GFP response vs DMSO was 101%.
Turning to `Cc1ccc2[nH]c(=O)c(CN(C)S(=O)(=O)c3cccc4nonc34)cc2c1`, the GFP response vs DMSO is 118%.
As to `COC(=O)c1cc(NC(=O)c2cc(C(C)(C)C)nn2Cc2cccc(C)c2)ccc1N1CCOCC1`, the GFP response vs DMSO is 97%.
As for `O=C(CCCOc1ccccc1)NNC(=O)c1ccc(Cl)cc1`, the GFP response vs DMSO was 109%.
For `Cc1ccc(C(=O)Nc2ccn(C)n2)cc1`, the GFP response vs DMSO is 102%.
The same measure for `N#Cc1ccccc1NC(=O)COc1c(Br)cc(Br)c2cccnc12`: 96.8%; for `O=C(O)C(F)(F)C(NCc1ccccc1)c1ccccc1` (configuration not stated): 102%.
The result for `Cc1ccc(C(c2nnnn2CS(=O)(=O)c2ccc(C)cc2)N2CCC(C)CC2)cc1` (configuration not stated) reads 91.3%; that for `Cc1cc(C)cc(OCC(=O)OCC(=O)NC2CCCC2)c1`, 87.5%.
In the case of `CCN1C(=O)N[C@@H](c2ccccc2)[C@H](C(C)=O)[C@H]1C`, the GFP response vs DMSO was 81.1%.
As to `CC(=O)C[C@H](O)CC(=O)[C@@H]1OC(=O)[C@@H](C)C/C=C\Cc2ccccc21`, the GFP response vs DMSO is 98.2%.
For `CC(c1ccccn1)N(C)C(=O)c1ccc2nc(Cc3cccc(Cl)c3)oc2c1` (configuration not stated), the GFP response vs DMSO was 103%.
With `O=C1CCC/C=C/C[C@@H](CC(=O)N(CCO)Cc2ccccc2)C(=O)NC[C@H](c2ccccc2)O1`, the GFP response vs DMSO was 96.8%.
The result for `Cc1ccccc1OCC(=O)NNC(=O)c1ccc(-n2cncn2)c([N+](=O)[O-])c1` reads 106%.
As for `Cn1cccc1C(=O)OCC(=O)c1ccc(Br)s1`, the GFP response vs DMSO is 100%.
Regarding `CC(C)C[C@H](NC(=O)NCCc1ccc(Cl)cc1)C(=O)O`, the GFP response vs DMSO is 99.6%.
As for `CCN(CC)CCNS(=O)(=O)c1ccc(/C=C/C(=O)O)cc1`, the GFP response vs DMSO was 98.4%.
The result for `O=C1c2ccncc2C(=O)N1C1CCCCC1` reads 111%; that for `CSc1ccc(S(=O)(=O)NCC(=O)OCC(=O)NC2(C#N)CCCCC2)cc1[N+](=O)[O-]`, 108%.
With `O=C(NCc1ccc(F)cc1)C1CCN(C(=O)Nc2ccc(F)cc2)CC1`, the GFP response vs DMSO is 96.4%.
Turning to `CC(C)c1ccc(NC(=O)CCN2C(=O)c3ccc([N+](=O)[O-])cc3C2=O)cc1`, the GFP response vs DMSO is 111%.
The same measure for `CCC1(C)Cc2c(sc3nnn(CC(=O)Nc4ccc(Cl)cc4)c(=O)c23)CO1` (configuration not stated): 98%.
`C=CCC(C(=O)c1ccccc1)[N+](C)(C)CC=C` (configuration not stated): the GFP response vs DMSO is 96.9%.
In the case of `Cc1ccc(NC(=O)Cn2cnc3c(OCc4ccccc4)ncnc32)cc1C`, the GFP response vs DMSO is 91%.
`Cc1cccc(Nc2nc3c(S(=O)(=O)c4ccccc4)nnn3c3ccccc23)c1C`: the GFP response vs DMSO is 224% [may fluoresce green] (active).
Regarding `O=C(Nc1cccc(S(=O)(=O)N2CCCC2)c1)c1cncc(Br)c1`, the GFP response vs DMSO is 106%.
In the case of `Cn1nnnc1SCC(=O)Nc1ccccc1C(=O)NC1CC1`, the GFP response vs DMSO was 102%.
Regarding `COc1cc(C(=O)OCC(=O)N(CC(C)C)C2CCS(=O)(=O)C2)ccc1OCC(C)C` (configuration not stated), the GFP response vs DMSO was 103%.
Take `CC(C)(C)c1ccc(C(=O)N2CCN(CCNC(=O)C(=O)Nc3ccc(F)cc3)CC2)cc1`: the GFP response vs DMSO is 100%.
In the case of `Cc1ccc(Oc2cc(NC(=O)CCCn3nc(C)c([N+](=O)[O-])c3C)cc([N+](=O)[O-])c2)cc1`, the GFP response vs DMSO is 95.5%.
For `COc1ccc(C(C)(C)C)cc1NC(=O)CCN1C(=O)C2CCCCC2C1=O` (configuration not stated), the GFP response vs DMSO is 112%.
For `CCOc1ncccc1C(=O)OCC(=O)Nc1cccc(S(=O)(=O)N2CCCCCC2)c1`, the GFP response vs DMSO is 100%.
On to `Cc1nn(Cc2ccccc2)c(C)c1C(=O)N1CCN(CC(=O)Nc2ccccc2Cl)CC1`, for which the GFP response vs DMSO is 99.8%.
The same measure for `CCOc1ccc(C2NC(=S)NC3=C2CCc2ccccc23)cc1` (configuration not stated): 103%; for `CC(C)COc1ccc(C(=O)NNC(=O)CCC(=O)c2cccs2)cc1`: 107%; for `CN(C)N(C)C(=O)C(O)(c1ccccc1)c1ccccc1`: 109%.
`Cc1noc(C)c1CSCC(=O)N(CCC(C)C)c1c(N)n(Cc2ccccc2)c(=O)[nH]c1=O`: the GFP response vs DMSO is 102%.
Take `CN(C)S(=O)(=O)c1cc(C(=O)Nc2ccn(C)n2)c(Cl)cc1Cl`: the GFP response vs DMSO was 1300% [may fluoresce green] (active).
The same measure for `CCOc1ccc2oc(C(=O)N(CC)CC(=O)Nc3ccc(NC(C)=O)cc3)c(C)c2c1`: 103%.
Consider `O=C(CN1CCN(S(=O)(=O)c2cc(Cl)ccc2Cl)CC1)c1ccc(O)c(O)c1`, for which the GFP response vs DMSO is 94.9%.
Take `O=C(OCC(=O)N1CCCCCC1)c1cnc(Cl)c(Cl)c1`: the GFP response vs DMSO was 97.1%.
Turning to `COc1ccccc1N(CC(=O)Nc1ccc(C(F)(F)F)cc1)S(C)(=O)=O`, the GFP response vs DMSO is 109%.
The result for `O=c1cc(Cl)c2ccccc2n1-c1ccccc1` reads 103%; that for `CCC(C)(C)NC(=O)C(c1ccc(O)cc1)N(Cc1ccco1)C(=O)CCC(=O)Nc1ccccn1` (configuration not stated), 100%.
As to `COc1ccc(OC)c(S(=O)(=O)Nc2c(C)nn(C)c2C)c1`, the GFP response vs DMSO is 99.1%.
The same measure for `CCOC(=O)C(C)n1cnc2scc(-c3ccc(C)c(C)c3)c2c1=O` (configuration not stated): 93.8%; for `Cc1cccc(CSc2nc3c(c(=O)n2C)SCC3)c1`: 91.2%; for `CCn1cc(C(=O)Nc2cc(C)ccc2C)c(=O)c2ccc(C)nc21`: 108%.
As to `O=C(CSc1cccc[n+]1[O-])NCCCc1ccccc1`, the GFP response vs DMSO was 101%.
Regarding `CCc1ccc(-c2cc3c(=O)n(CC(=O)NCCCN4CCN(Cc5ccccc5)CC4)nc(C)n3n2)cc1`, the GFP response vs DMSO was 102%.
The result for `COc1cccc(C(=O)Nc2cc3c(cc2Br)OCCCO3)c1` reads 92%; that for `CCn1cc(C(=O)N2CC(C)CC(C)C2)c(=O)c2cc(S(=O)(=O)N3CCCC3)ccc21` (configuration not stated), 93.8%.
The result for `Cc1cc(C)c(NC(=S)N2CCCC2C(=O)O)c(C)c1` (configuration not stated) reads 102%.
With `Cc1cccc(C)c1NC(=O)C1(N(C(=O)c2ccccn2)c2ccc(O)cc2)CCCCC1`, the GFP response vs DMSO was 97.2%.
The same measure for `O=C(Nc1ccc(S(=O)(=O)N2CCCCCC2)cc1)c1c(F)cccc1F`: 93.4%.
Consider `CCOC(=O)c1ccccc1NC(=O)c1c(N)n(C)c(=O)[nH]c1=O`, for which the GFP response vs DMSO is 87.3%.
Take `COc1ccc(-c2nnc(NC(=O)CS(=O)(=O)c3ccc(Cl)cc3)o2)c(OC)c1`: the GFP response vs DMSO was 100%.
As for `C/C(CC(=O)NCc1ccc(Cl)cc1)=N\NC(=O)COc1ccc(C)cc1Br`, the GFP response vs DMSO is 105%.
The result for `O=C(COC(=O)c1cc(S(=O)(=O)N2CCOCC2)ccc1F)NC1CC1` reads 91.4%.
As to `CN=C(Nc1cccc(S(=O)(=O)N2CCOCC2)c1)c1ccccc1`, the GFP response vs DMSO is 111%.
The same measure for `CN(C)C(CNC(=O)c1ccc(OCc2cn3ccccc3n2)cc1)c1ccco1` (configuration not stated): 97.7%; for `Cc1nnc(CN(C)Cc2cn[nH]c2-c2ccc(-c3ccccc3)cc2)o1`: 108%; for `CC1(C)C(=O)C2(CCCCC2)C(=O)OC1c1cccs1` (configuration not stated): 103%.
For `CC(=O)Nc1ccc(Nc2nc3c(S(=O)(=O)c4ccc(C)c(C)c4)nnn3c3ccccc23)cc1`, the GFP response vs DMSO is 100%.
`CC(Sc1nnc(Cc2ccc([N+](=O)[O-])cc2)o1)C(N)=O` (configuration not stated): the GFP response vs DMSO was 97.7%.
Turning to `CC1CN(C(=O)c2cc(COc3c(F)cccc3F)on2)CCN1C` (configuration not stated), the GFP response vs DMSO is 102%.
On to `O=C(Nc1c2c(nn1-c1cccc(Cl)c1)CS(=O)(=O)C2)c1cccs1`, for which the GFP response vs DMSO was 90.9%.
Turning to `COc1ccc(C2=NN(C(=O)CSc3nc(=O)n4ccc(C)cc4n3)C(c3ccc(C)cc3)C2)cc1` (configuration not stated), the GFP response vs DMSO is 107%.
As to `O=C(OCC(=O)N1CCN(C(=O)c2ccco2)CC1)c1ccc(Cl)c(Cl)c1`, the GFP response vs DMSO is 103%.
The result for `Cc1c(Cl)c([N+](=O)[O-])nn1Cc1ccc(C(=O)N/N=C\c2cc(Cl)ccc2O)o1` reads 99.4%.
Take `Cc1ccc(S(=O)(=O)NCC(=O)N(CC(=O)NCC2CCCO2)c2cccc(F)c2)cc1` (configuration not stated): the GFP response vs DMSO is 114%.
As for `Cc1ccc2c(c1)NC(=O)[C@@]1(C)[C@@H](c3ccccc3)[C@H]3COc4ccc(Cl)cc4[C@@H]3N1C2=O`, the GFP response vs DMSO is 98.7%.
Turning to `O=C1c2ccccc2C(=O)N1CC1c2ccccc2CCN1S(=O)(=O)c1ccccc1` (configuration not stated), the GFP response vs DMSO is 96.4%.
On to `Cc1ccc(S(=O)(=O)c2nnn3c2nc(N2CCN(c4ccccn4)CC2)c2ccccc23)cc1`, for which the GFP response vs DMSO was 97.1%.
As to `CCCCn1nc(C(=O)N2CCc3ccccc32)c2ccccc2c1=O`, the GFP response vs DMSO was 98.5%.
Consider `Cc1ccc2cc(C)c(N3CCC(C)CC3)nc2c1`, for which the GFP response vs DMSO is 108%.
`O=C(c1cccc(F)c1)N1CCN(c2ccc([N+](=O)[O-])c3cccnc23)CC1`: the GFP response vs DMSO was 90.5%.
